{"source": "PubChem BioAssay AID1259374", "about": "(The Scripps Research Institute Molecular Screening Center, 2018)", "note": "Several values for one entry are separate records, joined by “and”; a condition that tells them apart may be missing. Equal entries are not always repeated. About 5,900 (0.91%) of roughly 650,000 compounds were called active. The list comes from a sample in which actives are over-represented; it also holds similar structures and randomly drawn compounds. A number with no mark means an inactive call. Rule as the data show it: active = inhibition above about 50%; inactive = the rest.", "data": [{"target": "Microphthalmia-associated transcription factor (Homo sapiens) (UniProt O75030)", "sequence (O75030 whole entry, looked up)": "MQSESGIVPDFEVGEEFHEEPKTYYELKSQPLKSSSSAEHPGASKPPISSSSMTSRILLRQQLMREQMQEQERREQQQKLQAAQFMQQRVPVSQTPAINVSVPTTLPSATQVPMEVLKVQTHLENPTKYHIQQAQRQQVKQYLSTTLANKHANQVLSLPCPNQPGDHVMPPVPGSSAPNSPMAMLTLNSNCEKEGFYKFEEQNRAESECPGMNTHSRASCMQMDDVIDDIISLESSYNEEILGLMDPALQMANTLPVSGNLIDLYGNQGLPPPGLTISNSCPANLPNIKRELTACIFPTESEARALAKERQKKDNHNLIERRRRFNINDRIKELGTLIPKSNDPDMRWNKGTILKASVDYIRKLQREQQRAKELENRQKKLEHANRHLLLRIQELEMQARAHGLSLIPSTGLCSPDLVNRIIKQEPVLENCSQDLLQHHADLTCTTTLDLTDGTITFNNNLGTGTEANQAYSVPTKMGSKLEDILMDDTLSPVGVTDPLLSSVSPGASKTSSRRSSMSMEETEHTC", "experiment": "MITF inhibitors, primary screen, biochemical, AlphaScreen, human (AID 1259374);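 also: 0% = vehicle wells with protein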", "conditions": "AlphaScreen MITF homodimerization, bead proximity signal; at 2.6 µM; hits give high values", "values": [{"smiles": "COc1ccc2c(c1)CC(C(=O)Nc1ccc(-c3cn[nH]c3)cc1OC(C)CN(C)C)CO2", "note": "(stereo unspecified)", "inhibition": "13.3%"}, {"smiles": "Cc1[nH]c(=O)[nH]c(=O)c1S(=O)(=O)N1CCOc2ccccc21", "inhibition": "5.78%"}, {"smiles": "O=C1NC(=S)N(c2ccccc2)C(=O)/C1=C/c1ccc(N2CCCC2)o1", "inhibition": "1.33%"}, {"smiles": "CC1C2Oc3ccccc3C1Oc1ccccc12", "note": "(stereo unspecified)", "inhibition": "4.85%"}, {"smiles": "CCNc1nc(OC)cc(OC)n1", "inhibition": "-5.7%"}, {"smiles": "O=C(O)CCCCC1SCC2NC(=O)NC21O", "note": "(stereo unspecified)", "inhibition": "115% (active)"}, {"smiles": "C[n+]1ccc(C(=O)N/N=C/c2ccc(Cl)cc2Cl)cc1", "inhibition": "0.41%"}, {"smiles": "COc1ccc(C(=O)Oc2ccc3c(C(F)(F)F)cc(=O)oc3c2C)cc1OC", "inhibition": "6.47%"}, {"smiles": "O=S(=O)(c1ccc(F)cc1)N1CCN(CCCc2ccccc2)CC1", "inhibition": "43.8%"}, {"smiles": "Oc1c(C(c2cccnc2)N2CCOCC2)ccc2cccnc12", "note": "(stereo unspecified)", "inhibition": "73.7% (active)"}, {"smiles": "COc1ccc(Nc2cc(N3CCN(c4ncccn4)CC3)c3noc4c3c2C(=O)c2ccccc2-4)cc1", "inhibition": "0.37%"}, {"smiles": "Cc1ccccc1-n1nc2c(c1NC(=O)C(C)Oc1ccccc1)CSC2", "note": "(stereo unspecified)", "inhibition": "10.4%"}, {"smiles": "C=CCC1(CC=C)CCCN1C(=O)CC1C(=O)NCCN1Cc1ccccc1C", "note": "(stereo unspecified)", "inhibition": "5.18%"}, {"smiles": "COc1ccc(N(CC(=O)N2CCN(C)CC2)S(C)(=O)=O)cc1", "inhibition": "13.7%"}, {"smiles": "CN(Cc1ccccc1)C(=O)Cc1c(C(=O)O)n(C)c2ccccc12", "inhibition": "12.8%"}, {"smiles": "CCOC(=O)COc1cc2occ(Oc3cnn(-c4ccccc4)c3)c(=O)c2cc1CC", "inhibition": "9.58%"}, {"smiles": "CC1CCC2C(=O)N(c3cccc(Cl)c3)C(=O)C2C1", "note": "(stereo unspecified)", "inhibition": "8.52%"}, {"smiles": "CC(C)n1cnc2c(NCc3ccccc3)nc(Nc3ccncn3)nc21", "inhibition": "10%"}, {"smiles": "COc1ccc(CCCOC(Cn2ccnc2)c2ccc(OC)cc2)cc1", "note": "(stereo unspecified)", "inhibition": "-16.1% and 0.54%"}, {"smiles": "c1ccc(CN2CCN(Cc3ccco3)CC2)cc1", "inhibition": "12.7%"}, {"smiles": "NC(=O)c1c(NC(=O)CCC(=O)OCC(=O)Nc2ccccc2Cl)sc2c1CCC2", "inhibition": "-2.18%"}, {"smiles": "FC(F)(F)c1cc(-c2cnc3c(NCc4cccnc4)nccn23)cc(C(F)(F)F)c1", "inhibition": "-11.6%"}, {"smiles": "CC(=O)N1CCc2cc(Br)cc(S(=O)(=O)N3CCN(Cc4ccccc4)CC3)c21", "inhibition": "13.2%"}, {"smiles": "O=C1OC(c2ccc(F)cc2)=N/C1=C/c1ccc([N+](=O)[O-])cc1", "inhibition": "5.42%"}, {"smiles": "CCOc1ccccc1Nc1nnc(Cc2ccc(OC)cc2)c(=O)[nH]1", "inhibition": "24.2%"}, {"smiles": "CCOc1ccccc1N1C(=O)c2nccnc2C1=O", "inhibition": "1.76%"}, {"smiles": "CCSc1ccccc1C(=O)N1CCN(c2ccc(-c3ccccn3)nn2)CC1", "inhibition": "121% (active)"}, {"smiles": "O=C(CCCn1c(SCC(=O)c2ccc(Cl)c(Cl)c2)nc2ccsc2c1=O)NCCc1ccccc1", "inhibition": "2.74%"}, {"smiles": "CCN(CC)C(=O)C1CCCN(Cc2ccc([N+](=O)[O-])cc2)C1", "note": "(stereo unspecified)", "inhibition": "27.7%"}, {"smiles": "Cn1c(-c2ccccc2)cnc1NCc1cccc(F)c1", "inhibition": "38%"}, {"smiles": "COC(=O)c1sc(NC(=O)c2cccc(OC)c2OC)c(C#N)c1C", "inhibition": "15.6%"}, {"smiles": "COc1cccc(Nc2nnc(Cc3ccc(Cl)cc3)c(=O)[nH]2)c1", "inhibition": "10.6%"}, {"smiles": "Fc1ccc(-c2cccc3ccc(N4CCN(c5ncccn5)CC4)nc23)cc1", "inhibition": "2.86%"}, {"smiles": "O=C(O)CN1C(=O)/C(=C\\c2cccc(C(=O)O)c2)SC1=S", "inhibition": "58.4% (active)"}, {"smiles": "COc1cccc(N2CCN(Cc3cccs3)CC2)c1", "inhibition": "42.8%"}, {"smiles": "COc1cc(OC)c(OC)cc1CN1CCN(c2ccccc2F)CC1", "inhibition": "24.1%"}, {"smiles": "CC(C)CC(C(=O)O)N1C(=O)c2ccccc2C1=O", "note": "(stereo unspecified)", "inhibition": "6.74%"}, {"smiles": "O=C(COc1ccc([N+](=O)[O-])cc1)Nc1ccc(Cl)cc1", "inhibition": "12.6%"}, {"smiles": "COCCNC(=O)c1ccc(-c2cccc(OC)c2)nc1NCC1CC1", "inhibition": "-12.1%"}, {"smiles": "COc1ccccc1NC(=O)c1ccc(N2CC3CC(C2)c2cccc(=O)n2C3)c(NC(=O)c2cccnc2)c1", "note": "(stereo unspecified)", "inhibition": "-6.03%"}, {"smiles": "COc1ccccc1NC(=O)Cn1cnc2sc(C(=O)O)c(C)c2c1=O", "inhibition": "-5%"}, {"smiles": "CCCN1CCC(N2CCN(c3cccc(Cl)c3)CC2)CC1", "inhibition": "15%"}, {"smiles": "CCOC(=O)C1CCN(C(=O)c2ccc(N3CC4CC(C3)c3cccc(=O)n3C4)c(NC(=O)c3cccnc3)c2)CC1", "note": "(stereo unspecified)", "inhibition": "-0.93%"}, {"smiles": "C[C@@H](OCc1ccccc1)[C@@H]1NC(=O)[C@H]2CN(Cc3ccc4ncccc4c3)CCN2C1=O", "inhibition": "15.9%"}, {"smiles": "COc1ccccc1OCCOCCOc1ccccc1OC", "inhibition": "-12.3%"}, {"smiles": "COC(=O)C1(C)NC(c2ccc(C)cc2)C2C(=O)N(c3ccc(F)cc3)C(=O)C21", "note": "(stereo unspecified)", "inhibition": "77.9% (active)"}, {"smiles": "COc1ccc(CN2CCN(Cc3ccccc3C(F)(F)F)CC2)cc1OC", "inhibition": "75.6% (active)"}, {"smiles": "COc1cccc(C(=O)N2CCN(Cc3cc(OC)c(OC)cc3OC)CC2)c1", "inhibition": "63.4% (active)"}, {"smiles": "Cc1nccn1CCNC(=O)Cn1nnnc1CN1CCCCCC1", "inhibition": "0.85%"}, {"smiles": "CN1CCC(N2CCN(c3ccccc3Cl)CC2)CC1", "inhibition": "55.2% (active)"}, {"smiles": "COc1ccccc1N=Cc1cccc(O)c1O", "inhibition": "-5.98%"}, {"smiles": "c1cc2c(cc1CNc1nc(Nc3ccc(N4CCOCC4)cc3)c3ncn(C4CCCCC4)c3n1)OCO2", "inhibition": "53.1% (active)"}, {"smiles": "COc1cccc(CNCc2ccc(Br)cc2)c1OC", "inhibition": "12.2%"}, {"smiles": "CCc1ccc(NC(=O)CS(=O)CC(=O)N2CCN(c3ccccc3F)CC2)cc1", "note": "(stereo unspecified)", "inhibition": "-10.3%"}, {"smiles": "O=C(CN(Cc1cccs1)C(=O)c1nsc(Cl)c1Cl)NC1CCCC1", "inhibition": "11.8%"}, {"smiles": "Cc1nc(Nc2ccncc2)cc(-c2ccc(F)cc2)n1", "inhibition": "0.1%"}, {"smiles": "O=c1nc(/C=C/c2cc(Cl)cc(Cl)c2OCc2ccccc2F)cc(C(F)(F)F)[nH]1", "inhibition": "-1.22%"}, {"smiles": "COc1ccc(NC(=O)c2cc3n(n2)C(C(F)(F)F)CC(c2ccc(OC)c(OC)c2)N3)cc1OC", "note": "(stereo unspecified)", "inhibition": "63.8% (active)"}, {"smiles": "Cc1cccc(OCCOCCN2CCC(C)CC2)c1C", "inhibition": "24.9%"}, {"smiles": "O=C1c2ccccc2C(O)N1Cc1ccccc1Cl", "note": "(stereo unspecified)", "inhibition": "79.6% (active)"}, {"smiles": "O=C(Nc1cncc(-c2ccncc2)c1)C1COc2cc3ccccc3cc2O1", "note": "(stereo unspecified)", "inhibition": "3.75%"}]}]}
